{"source": "paper PMC4552634", "about": "“A New Set of Chemical Starting Points with Plasmodium falciparum Transmission-Blocking Potential for Antimalarial Drug Discovery” (PLoS ONE, 2015)", "note": "Out of some 13,000 compounds screened, about 3,200 (25%) showed an effect of 50% or more. The list shows a part of the results.", "data": [{"system": "P. falciparum stage V gametocytes", "design": "BacTiter-Glo ATP luminescence viability of purified stage V gametocytes in 384-well plates, per cent inhibition versus DMSO", "conditions": "48 h, 5 µM; inhibitor", "units": {"% Inhibition": "%"}, "values": [{"smiles": "c1cc(CN2CCN(c3ccncc3)CC2)cc(-c2ccc(-c3nc4ccccc4[nH]3)cc2)c1", "note": "[TCMDC-132921]", "% Inhibition": 36.65}, {"smiles": "Cn1cncc1CNCc1ccc(-c2cccc(-c3nc4ccccc4[nH]3)c2)cc1.O=C(O)C(F)(F)F", "note": "[TCMDC-132569]", "% Inhibition": 52.47}, {"smiles": "CN1CCCN(Cc2ccc(-c3cccc(NC(=O)c4ccc(C#N)cc4)c3)cc2)CC1", "note": "[TCMDC-132637]", "% Inhibition": 9.146}, {"smiles": "CC(=O)Nc1ccc(CN2CCC(CNC(=O)c3cc(-c4cccc(Cl)c4)cs3)C2)cc1", "note": "(stereo not drawn) [TCMDC-134457]", "% Inhibition": -3.132}, {"smiles": "CCc1ccc(CN2CCC(CNC(=O)c3cc(-c4cccc(F)c4)cs3)C2)cc1", "note": "(stereo not drawn) [TCMDC-134432]", "% Inhibition": 99.62}, {"smiles": "O=C(/C=C/c1ccc(Cl)c(Cl)c1)NCCC1CCC(N2CCC(c3c[nH]c4ccc(O)cc34)CC2)CC1", "note": "(stereo not drawn) [TCMDC-139824]", "% Inhibition": -86.05}, {"smiles": "Cc1c(Cl)cccc1NC(=S)NN=Cc1ccccn1", "note": "[TCMDC-125487]", "% Inhibition": 106.6}, {"smiles": "O=C(Nc1cccc(OC2CCN(Cc3ccc(F)cc3)CC2)c1)c1ccc(C(F)(F)F)cc1", "note": "[TCMDC-133734]", "% Inhibition": -18.45}, {"smiles": "COc1ccc(NC(=O)[C@H](C)Nc2cc(C)nc(NCC3CCCCC3)n2)cc1", "note": "[TCMDC-134922]", "% Inhibition": -9.943}, {"smiles": "CC(C)CCN1CCCN(Cc2cccc(C(=O)Nc3ccc(C(C)(C)C)cc3)c2)CC1", "note": "[TCMDC-136605]", "% Inhibition": -26.48}, {"smiles": "CC(C)c1sc(N2CCN(C)CC2)nc1C(=O)Nc1cccc2c1CCCC2", "note": "[TCMDC-134303]", "% Inhibition": -19.32}, {"smiles": "CC(=O)Nc1cccc(CN(Cc2ccc(-c3ccc(CNCc4cccnc4)cn3)cc2)C(=O)Cc2cccnc2)c1", "note": "[TCMDC-141604]", "% Inhibition": -7.365}, {"smiles": "CC(Cc1ccc(C2=CCNCC2)cc1)NCC(O)c1cccc(C(F)(F)F)c1", "note": "(stereo not drawn) [TCMDC-131537]", "% Inhibition": 95.16}, {"smiles": "CN(c1cc(NC(=O)c2cccs2)ccn1)C1CCN(Cc2cccc(C#N)c2)CC1", "note": "[TCMDC-134970]", "% Inhibition": 39.85}, {"smiles": "Cc1cc(NC(=O)NCCN2CCC(NC(=O)c3cccc(Br)c3)C2)c2ccccc2n1", "note": "(stereo not drawn) [TCMDC-136175]", "% Inhibition": 92.91}, {"smiles": "CN1CCC(Oc2ccc(Nc3nccc(NCC(O)c4ccccc4)n3)cc2Cl)CC1", "note": "(stereo not drawn) [TCMDC-136471]", "% Inhibition": 60.18}, {"smiles": "CN1CCC(COC(=O)C(O)(c2ccccc2)c2ccccc2)C1", "note": "(stereo not drawn) [TCMDC-131375]", "% Inhibition": 2.294}, {"smiles": "Cc1cccc2nc(-c3ccc(-c4ccc(NC(=O)NC5CC5c5ccccc5)cc4)cc3)[nH]c12", "note": "(stereo not drawn) [TCMDC-133255]", "% Inhibition": -29.85}, {"smiles": "Cl.c1ccc2c(Nc3ccc(Oc4ccc(Nc5c6ccccc6nc6ccccc56)cc4)cc3)c3ccccc3nc2c1", "note": "[TCMDC-124284]", "% Inhibition": 101.1}, {"smiles": "CC(C)CCOc1ccc(NC(=O)c2cccs2)cc1", "note": "[TCMDC-125121]", "% Inhibition": 83.04}, {"smiles": "CCN(CC)CCN(Cc1ccc(-c2ccc(C(F)(F)F)s2)cc1)C(=O)Cn1c(CCc2cccc(F)c2F)nc(=O)c2ccccc21", "note": "[TCMDC-141262]", "% Inhibition": 57}, {"smiles": "CCNc1cc(C(=O)N[C@@H](Cc2ccccc2)[C@H](O)CN[C@@H]2CCc3ccccc32)cc(N2CCCC2=O)c1", "note": "[TCMDC-132414]", "% Inhibition": 21.82}, {"smiles": "COc1ccc(CNc2ccc3nc(N)nc(N)c3c2)cc1", "note": "[TCMDC-139002]", "% Inhibition": 12.04}, {"smiles": "O=C(NC1CCN(c2ccnc(Nc3ccc(F)cc3)n2)C1)c1cc2ccccc2s1", "note": "(stereo not drawn) [TCMDC-133599]", "% Inhibition": 10.95}, {"smiles": "NC(=O)c1ccccc1OCC(=O)Nc1ccc(-c2cccc(-c3nc4ccc(C(F)(F)F)cc4[nH]3)c2)cc1", "note": "[TCMDC-132129]", "% Inhibition": 71.31}, {"smiles": "CC(=O)N(Cc1cccc(-c2ccc(CNCCc3ccccc3)cc2)c1)C1CCN(Cc2ccccc2)CC1", "note": "[TCMDC-140528]", "% Inhibition": 44.2}, {"smiles": "CC(C)CC(=O)N1CCNC[C@@H]1C(=O)NCc1ccc(Cl)c(Cl)c1", "note": "[TCMDC-141242]", "% Inhibition": 45.03}, {"smiles": "O=C1OC(c2ccccc2)(c2ccccn2)CN1C1CCN(Cc2cccn2-c2ccc(Cl)cc2)CC1", "note": "(stereo not drawn) [TCMDC-134418]", "% Inhibition": 32.68}, {"smiles": "Nc1nc(N)c2c(ccc3c2cnn3S(=O)(=O)N2CCCC2)n1", "note": "[TCMDC-137852]", "% Inhibition": -71.91}, {"smiles": "COc1ccc2nc(-c3cccc(C)n3)nc(Nc3ccncc3)c2c1", "note": "[TCMDC-134670]", "% Inhibition": 106.1}, {"smiles": "COc1cc(N)cc2sc(N)nc12", "note": "[TCMDC-124235]", "% Inhibition": -47.26}, {"smiles": "Cn1cncc1C(=O)Nc1ccc(-c2cccc(-c3nc4ccc(F)cc4[nH]3)c2)cc1", "note": "[TCMDC-137056]", "% Inhibition": 28.45}, {"smiles": "COc1ccccc1N1CCN(CCCCNC(=O)c2ccc(NC(=O)c3ccc(OC(F)(F)F)cc3)cc2)CC1", "note": "[TCMDC-137780]", "% Inhibition": -5.009}, {"smiles": "CN(C)CCNC(=O)c1csc(Nc2ccc(Cl)c(Cl)c2)n1", "note": "[TCMDC-123722]", "% Inhibition": -60.24}, {"smiles": "O=C(NCC1Cc2cc(Oc3ccccc3)ccc2O1)c1ccc([N+](=O)[O-])o1", "note": "(stereo not drawn) [TCMDC-124802]", "% Inhibition": 28.95}, {"smiles": "COC(=O)c1ccc(CC(C)NCC(O)c2cccc(SC(F)(F)F)c2)cc1", "note": "(stereo not drawn) [TCMDC-131494]", "% Inhibition": 25.48}, {"smiles": "O=C(Nc1ccc(F)c(F)c1)c1ccc(CN2CCCN(Cc3cccc(F)c3)CC2)cc1", "note": "[TCMDC-136389]", "% Inhibition": 9.307}, {"smiles": "CCOc1ccc(C(=O)Nc2ccc(-c3nc4ccccc4[nH]3)cc2)cc1[N+](=O)[O-]", "note": "[TCMDC-125221]", "% Inhibition": -12.2}, {"smiles": "CCCCNCc1cc(Cl)c2ccccc2c1O", "note": "[TCMDC-137599]", "% Inhibition": 77.6}, {"smiles": "O=C(Nc1ccc(OC2CCN(Cc3ccc(F)cc3)C2)cc1)c1cccs1", "note": "(stereo not drawn) [TCMDC-133753]", "% Inhibition": 15.26}, {"smiles": "O=C(Nc1ccc(-c2cccc(-c3nc4ccccc4[nH]3)c2)cc1)Nc1ccc(Cl)c(Cl)c1", "note": "[TCMDC-133284]", "% Inhibition": -10.68}, {"smiles": "CCc1ccc(-c2cnc(N)c3cc(-c4ccnc(N)n4)ccc23)cc1", "note": "[TCMDC-134546]", "% Inhibition": 12.63}, {"smiles": "CCCN(Cc1nnc(-c2ccco2)o1)C(=O)C1CCCN(C(=O)c2ccc(Cl)cc2)C1", "note": "(stereo not drawn) [TCMDC-125334]", "% Inhibition": -4.25}, {"smiles": "CCOc1cc(Cc2cnc(N)nc2N)cc(OCC)c1OCC", "note": "[TCMDC-137696]", "% Inhibition": -8.766}, {"smiles": "CCCC(=O)Nc1ccc(OCCCN(Cc2ccccc2OC(F)(F)F)c2ccc(C#N)c(C(F)(F)F)c2)cc1", "note": "[TCMDC-135667]", "% Inhibition": 14.29}, {"smiles": "CCCCCCc1ncc(-c2cc3cc(O)c(-c4ccccc4)cc3oc2=O)s1", "note": "[TCMDC-124096]", "% Inhibition": -4.644}, {"smiles": "CCN(CC)CCNc1c2ccc(Cl)cc2nc2ccc(OC)nc12", "note": "[TCMDC-137937]", "% Inhibition": -10.21}, {"smiles": "Cc1cc(-c2ccc(CNC3Cc4ccccc4C3)cc2)ccc1S(=O)(=O)NCCN1CCCC1", "note": "[TCMDC-132243]", "% Inhibition": 88.03}, {"smiles": "Cc1cccc2nc(-c3ccc(-c4cccc(CN5CCC(CO)CC5)c4)s3)[nH]c12.O=C(O)C(F)(F)F", "note": "[TCMDC-133122]", "% Inhibition": 24.91}, {"smiles": "Cc1nn(CCOC(=O)NC(NCC2COc3ccccc3O2)C(Cl)(Cl)Cl)cc1[N+](=O)[O-]", "note": "(stereo not drawn) [TCMDC-124139]", "% Inhibition": 72.15}, {"smiles": "CC[C@H](C)CNC(=O)c1cncc(-c2cccc(CNC3Cc4ccccc4C3)c2)c1", "note": "[TCMDC-134218]", "% Inhibition": -33.07}, {"smiles": "O=C(NCCCCN1CCC(c2nc3ccccc3s2)CC1)c1cc2ccccc2[nH]1", "note": "[TCMDC-132779]", "% Inhibition": 6.014}, {"smiles": "Oc1c(C=Nn2cnnc2)sc2ccccc12", "note": "[TCMDC-125759]", "% Inhibition": -2.761}, {"smiles": "O=C(Nc1ccc([N+](=O)[O-])cc1Br)c1cc2ccccc2nc1Cl", "note": "[TCMDC-124537]", "% Inhibition": 29.24}, {"smiles": "COCCNCc1cccc(-c2cccc(CNC3CCN(Cc4ccccc4)CC3)c2)c1", "note": "[TCMDC-140481]", "% Inhibition": 99.88}, {"smiles": "O=C(c1cccc(-c2noc(C(F)(F)F)n2)c1)N1CCN(c2ccncc2)CC1", "note": "[TCMDC-132423]", "% Inhibition": 9.188}, {"smiles": "COc1cc(Nc2ncnc3cc(OC)c(OC)cc23)cc([N+](=O)[O-])c1", "note": "[TCMDC-138138]", "% Inhibition": 82.08}, {"smiles": "O=C(Nc1cccc(-c2cccc(-c3nc4ccc(F)cc4[nH]3)c2)c1)Nc1ccc2c(c1)OCO2", "note": "[TCMDC-133165]", "% Inhibition": 6.84}, {"smiles": "COC(=O)c1ccc(CC(C)NCC(O)c2ccc3ccc4ccccc4c3c2)cc1", "note": "(stereo not drawn) [TCMDC-131429]", "% Inhibition": 28.11}, {"smiles": "O=S(=O)(NCCN1CCCC1)c1cccc(-c2ccc(CNCc3ccc(F)cc3)cc2)c1", "note": "[TCMDC-132289]", "% Inhibition": 105.2}, {"smiles": "COc1ccc(CNC(=O)C2Cc3ccccc3CN2Cc2ccc3ccccc3c2)cc1", "note": "(stereo not drawn) [TCMDC-141565]", "% Inhibition": -15.29}, {"smiles": "CN(C)CCNCc1cccc(-c2ccc3c(Nc4cc(O)c(Cl)cc4F)ccnc3c2)c1", "note": "[TCMDC-138413]", "% Inhibition": 57.17}, {"smiles": "CCN(CC)CCCN(CCCN(CC)CC)c1cc(C)nc(Nc2ccc3cc(Br)ccc3c2)n1", "note": "[TCMDC-137611]", "% Inhibition": 92.7}, {"smiles": "CC(C)NCc1ccc(OCc2cccc(COc3ccc(CNC(C)C)cc3I)c2)c(I)c1", "note": "[TCMDC-137259]", "% Inhibition": 114.3}, {"smiles": "COc1ccc(CCCN2C(=O)C(c3ccccc3)(c3ccccc3)N=C2N)cc1", "note": "[TCMDC-136503]", "% Inhibition": -39.16}, {"smiles": "Cc1nc(N)nc(N)c1CCCOc1ccccc1Cl", "note": "[TCMDC-137929]", "% Inhibition": 3.372}]}]}
